DAX1 inh-1: DAX1 (NR0B1) inhibition, primary screen. inhibition, % at 6.8 µM. 370,000 tested, 1.1% active. HEK293T StAR-luciferase reporter, SF-1/DAX-1 repression relief;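 active means inhibition above the mean over all tested compounds plus 3 SD, cut at about 3.6% in these data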;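 further: higher inhibition means more luminescence from relief of DAX-1 repression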
PolyA inhibitor: yeast polyadenylation inhibition; activity score, % at 12 µM; S. cerevisiae SKY197-pL101 polyadenylation reporter, beta-gal luminescence; efflux-impaired pdr1/pdr3 knockout yeast; score 100 = 6 SD above DMSO; 300,000 tested, 0.02% active;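 active means lowest replicate activity score at least 50, where 100 means six control SD above control mean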;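 further: yeast exposed to compound for 9 h at 30 °C; higher score means more reporter readthrough which indicates perturbed polyadenylation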
hgDAF12 agonist: activates the H. glycines DAF-12 receptor ligand-binding domain; AID 687014; HEK293 GAL4-hgDAF12 UAS-luciferase reporter, agonist luminescence; normalized to butyrate control; 370,000 tested, 1.8% active; activation, % at 6.8 µM;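 active means activation above a cutoff set at the mean of all screened compounds plus 3 SD, cut at about 10% in these data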
DAX1 inh-2: inhibits human nuclear receptor DAX1. P51843. HEK293 Gal4-DAX1 luciferase reporter, luminescence. inhibition, % at 6.75 µM. 340,000 tested, 0.99% active. AID 504766;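 active means inhibition above the mean over all tested compounds plus 3 SD, cut at about 4.2% in these data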;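 further: inhibition shows as a rise in luminescence from relieved DAX1 repression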
Target sequence (P51843 207-470 limits assumed): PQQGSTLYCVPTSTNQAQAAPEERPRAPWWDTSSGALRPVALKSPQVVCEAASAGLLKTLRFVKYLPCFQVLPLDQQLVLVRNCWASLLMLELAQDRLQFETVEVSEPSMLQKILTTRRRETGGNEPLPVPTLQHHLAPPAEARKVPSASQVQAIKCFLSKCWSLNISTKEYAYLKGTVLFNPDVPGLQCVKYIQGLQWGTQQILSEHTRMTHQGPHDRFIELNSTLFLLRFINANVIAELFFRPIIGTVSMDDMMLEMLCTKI
hcDAF12 agonist: activates DAF-12 receptor from parasite H. contortus. AID 652067. 370,000 tested, 1.4% active. HEK293 hcDAF-12 lit1-tk-luc reporter, luminescence; 0% DMSO, 100% Δ7-dafachronic acid. activation, % at 6.8 µM;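 active means activation above the mean of all tested compounds plus 3 SD, cut at about 5.5% in these data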
ssDAF-12 act: activators of S. stercoralis DAF-12 nuclear receptor. HEK293 ssDAF-12/GRIP1 lit1-tk-luc reporter, luminescence; % of 3 µM dafachronic acid response. AID 652126. activation, % at 6.8 µM. 370,000 tested, 1% active;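 active means activation above the mean over all tested compounds plus 3 SD, cut at about 0.9% in these data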
DAX1 inh confirm: NR0B1 (human) inhibition, confirmation; shares compounds with DAX1 inh-1; 2,400 tested, 87% active; inhibition, % at 6.8 µM; HEK293T StAR-promoter luciferase reporter, SF-1/DAX-1 repression;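 active means inhibition above the average of every tested compound plus 3 SD, cut at about 3.8% in these data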;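 further: active compounds raise luminescence by relieving repression of the StAR reporter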
SF1 AF2mut Luc: nonselective inhibitor or artifact in SF-1 mutant DAX1 counter-screen; shares compounds with DAX1 inh-1; HEK293 StAR-luciferase, SF-1 AF2 mutant, luminescence; inhibition, % at 6.8 µM; 2,400 tested, 78% active;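 active means inhibition above the mean of all tested compounds plus 3 SD, cut at about 3% in these data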
LXR ag: activates human LXR-beta, counter-screen for hcDAF-12 agonists; shares compounds with hcDAF12 agonist; HEK293 Gal4-LXR tk-luc reporter, luminescence, 24 h; normalized: DMSO 0%, positive control 100%; activation, % at 6.8 µM; 3,400 tested, under 10 active;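 active means mean percent activation of the reporter above a cutoff set as the average over tested compounds plus their standard deviation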
Target sequence (P55055 whole entry, looked up, the tested form may be a part): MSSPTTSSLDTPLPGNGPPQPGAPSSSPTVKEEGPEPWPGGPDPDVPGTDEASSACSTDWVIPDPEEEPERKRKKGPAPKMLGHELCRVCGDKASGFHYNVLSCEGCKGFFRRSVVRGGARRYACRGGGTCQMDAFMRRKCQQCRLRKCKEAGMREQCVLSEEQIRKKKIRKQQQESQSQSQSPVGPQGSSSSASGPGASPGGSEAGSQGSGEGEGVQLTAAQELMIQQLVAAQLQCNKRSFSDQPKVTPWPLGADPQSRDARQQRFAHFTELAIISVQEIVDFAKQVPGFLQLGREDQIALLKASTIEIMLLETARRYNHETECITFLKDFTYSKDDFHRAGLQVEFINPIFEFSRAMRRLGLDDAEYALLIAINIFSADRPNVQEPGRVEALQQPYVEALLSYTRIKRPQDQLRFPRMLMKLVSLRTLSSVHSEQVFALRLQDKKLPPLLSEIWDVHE
hcDAF12 conf: confirmation of H. contortus DAF-12 agonists | shares compounds with hcDAF12 agonist | HEK293 hcDAF-12 lit1-tk-luc reporter, luminescence; % of Δ7-dafachronic acid response | activation, % at 6.8 µM | 3,400 tested, 61% active;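 active means mean activation across triplicate tests above the threshold derived from the earlier primary screen, cut at about 5.5% in these data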
hgDAF12 conf: hgDAF-12 agonism, confirmation assay | 3,300 tested, 80% active | activation, % at 6.8 µM | shares compounds with hgDAF12 agonist | HEK293 GAL4-hgDAF12 luciferase reporter, agonist mode; percent of butyrate response;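 active means mean activation over triplicate wells above the hit cutoff derived from the earlier primary screen, cut at about 11% in these data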
LXRb DAF12 ctr: LXR-beta agonism as DAF-12 counter-screen; shares compounds with hgDAF12 agonist; HEK293 Gal4-LXR luciferase reporter, 24 h; activation, % at 6.8 µM; 3,300 tested, under 10 active;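 active means mean activation of the triplicate above a set limit carried over from the primary screen, none filed active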
Each line names hits and unclear results; the compound was inactive in the other large screens (follow-up assays come after a bar, where shown). Only some compounds are listed: those with a hit (about 4.1% of all), similar ones and a draw of the others.

Cc1ccc(NC(=O)Nc2ccc(Cl)c(Cl)c2)nc1	none
Cc1ccc(-n2c(C)cc(C(=O)CSc3nncs3)c2C)cc1	none
CCN(CC)c1ccc(C(=O)O)cc1	none
COc1ccc(CCn2cnn3c(=O)c4ccccc4nc3c2=O)cc1OC	none (no result: PolyA inhibitor, DAX1 inh-2)
COC(=O)c1cc(S(=O)(=O)NCC2CCN(C(=O)C(=O)c3cccs3)CC2)cs1	none (no result: PolyA inhibitor, DAX1 inh-2)
CCC(=O)Nc1cc2nn(-c3ccc(OC)cc3)nc2cc1C	DAX1 inh-1 5.1, hgDAF12 agonist 16, DAX1 inh-2 5.5 | DAX1 inh confirm 13 | SF1 AF2mut Luc 3.3 | hgDAF12 conf 14 | LXRb DAF12 ctr inactive
C=CCn1c(C)cc(C(=O)Cn2nc(C(=O)O)c3ccccc3c2=O)c1C	DAX1 inh-1 5.0, hgDAF12 agonist 15, ssDAF-12 act 0.9 | DAX1 inh confirm 10 | SF1 AF2mut Luc 4.0 | hgDAF12 conf 13 | LXRb DAF12 ctr inactive
CCN=C1NC(c2ccc(F)cc2)C(C(=O)OC)=C(C)N1Cc1cccc(C(F)(F)F)c1 (stereo not given)	none (no result: PolyA inhibitor, DAX1 inh-2)
C/C(=N\NC(=O)c1cccs1)c1ccc(C(=O)O)s1	DAX1 inh-1 8.0, hgDAF12 agonist 15, hcDAF12 agonist 7.0 | DAX1 inh confirm inactive | SF1 AF2mut Luc inactive | LXR ag inactive | hcDAF12 conf inactive | hgDAF12 conf inactive | LXRb DAF12 ctr inactive
C(=C\c1ccccc1)/C=N/Nc1nc2ccccc2s1	DAX1 inh-1 5.3, hgDAF12 agonist 19, DAX1 inh-2 5.7, hcDAF12 agonist 16, ssDAF-12 act 2.2 | DAX1 inh confirm 14 | SF1 AF2mut Luc 11 | LXR ag inactive | hcDAF12 conf 9.6 | hgDAF12 conf 20 | LXRb DAF12 ctr inactive
NC(=O)C1CCN(c2nc(-c3ccc(N)cc3)cs2)CC1	none (no result: DAX1 inh-1, PolyA inhibitor, DAX1 inh-2)
Clc1ccccc1Nc1nc2ccccc2o1	DAX1 inh-1 9.3, hgDAF12 agonist 13, hcDAF12 agonist 11, ssDAF-12 act 1.2 (no result: PolyA inhibitor) | DAX1 inh confirm 14 | SF1 AF2mut Luc 9.0 | LXR ag inactive | hcDAF12 conf 10 | hgDAF12 conf 23 | LXRb DAF12 ctr inactive
c1ccc(Nc2nc(-c3cccs3)cs2)nc1	DAX1 inh-1 4.6, hgDAF12 agonist 11.8, hcDAF12 agonist 14.6, ssDAF-12 act 2.6 | DAX1 inh confirm 13.1 | SF1 AF2mut Luc 5.1 | LXR ag inactive | hcDAF12 conf 19.1
COc1ccc(-n2c(SCC(=O)Nc3ccc(Oc4ccccc4)cc3)nnc2-c2ccc(C)cc2)cc1	none (no result: PolyA inhibitor, DAX1 inh-2)
Cc1ccccc1CN(c1ccc(C(=O)NCc2ccccn2)cc1)S(C)(=O)=O	none
Cc1ccc2cc3c(N)c(C(=O)N4CCOCC4)sc3nc2c1	DAX1 inh-1 5.6, hgDAF12 agonist 16, DAX1 inh-2 5.1, hcDAF12 agonist 6.2, ssDAF-12 act 1.0 | DAX1 inh confirm 12 | SF1 AF2mut Luc 5.9 | hgDAF12 conf inactive | LXRb DAF12 ctr inactive
CCc1sc(C(=O)Nc2ncccc2O)cc1C	DAX1 inh-1 22, hgDAF12 agonist 22, hcDAF12 agonist 7.9, ssDAF-12 act 1.0 | DAX1 inh confirm 15 | SF1 AF2mut Luc 6.2 | LXR ag inactive | hcDAF12 conf 7.9 | hgDAF12 conf 26 | LXRb DAF12 ctr inactive
O=C(/C=C\Nc1ccccc1Br)c1ccc2c(c1)OCO2	DAX1 inh-1 5.3, hgDAF12 agonist 17, hcDAF12 agonist 9.4 | DAX1 inh confirm 9.6 | SF1 AF2mut Luc inactive | LXR ag inactive | hcDAF12 conf 17 | hgDAF12 conf 16 | LXRb DAF12 ctr inactive
CCCc1ccc(OC(=O)c2ccc(O)cc2Cl)cc1	DAX1 inh-1 5.3, hgDAF12 agonist 16, hcDAF12 agonist 8.4 | DAX1 inh confirm 14 | SF1 AF2mut Luc 6.0 | LXR ag inactive | hcDAF12 conf 8.1 | hgDAF12 conf inactive | LXRb DAF12 ctr inactive
O=C(COC(=O)CN1C(=O)C2CCCCC2C1=O)Nc1cc(S(=O)(=O)N2CCOCC2)ccc1Cl (stereo not given)	none
CC[C@]1(c2ccc(C)cc2)C(=O)N(C(=O)OC(C)C)N1C(=O)OC(C)C	none (no result: PolyA inhibitor, DAX1 inh-2)
Cc1ccc2[nH]cc(CCNC(=O)c3ccc4c(c3)OCO4)c2c1	none
O=[N+]([O-])c1cc(-c2ccc(C(=S)N3CCOCC3)o2)ccc1Cl	none
O=[N+]([O-])c1ccc(COc2ccc(CN3CCCC3)cc2)cc1	DAX1 inh-1 4.8, hgDAF12 agonist 15 (no result: PolyA inhibitor) | DAX1 inh confirm 6.9 | SF1 AF2mut Luc 5.6 | hgDAF12 conf 13 | LXRb DAF12 ctr inactive
Cc1ccc(CN2CC(C(=O)Nc3cc(C)ccn3)CC2=O)cc1 (stereo not given)	DAX1 inh-1 11, hgDAF12 agonist 22 | DAX1 inh confirm 12 | SF1 AF2mut Luc 3.1 | hgDAF12 conf 22 | LXRb DAF12 ctr inactive
NC(=O)c1ccsc1NC(=O)c1ccc(N2CCCC2=O)cc1	DAX1 inh-1 6.7, hgDAF12 agonist 25, hcDAF12 agonist 7.4, ssDAF-12 act 1.0 | DAX1 inh confirm 14 | SF1 AF2mut Luc 9.6 | LXR ag inactive | hcDAF12 conf 6.9 | hgDAF12 conf 17 | LXRb DAF12 ctr inactive
COC(=O)[C@H](CC(C)C)N(CCCc1cn(Cc2ccccc2)nn1)S(=O)(=O)c1ccccc1Br	none (no result: PolyA inhibitor, DAX1 inh-2)
COc1cc(SC)ccc1C(=O)Nc1ccc(C)cc1	DAX1 inh-1 5.5, hgDAF12 agonist 18, DAX1 inh-2 7.1, hcDAF12 agonist 14, ssDAF-12 act 2.1 (no result: PolyA inhibitor) | DAX1 inh confirm 13 | SF1 AF2mut Luc 9.9 | LXR ag inactive | hcDAF12 conf 13 | hgDAF12 conf 20 | LXRb DAF12 ctr inactive
Cc1cccc(NC(=S)N=Nc2c(O)[nH]c3ccccc23)c1	none

Compound activity as filed in PubChem.
